Compound activity (PubChem BioAssay)
DENV2 CPE: DENV2-induced cell death inhibition | 1.7% of 350,000 active | CPE inhibition, % at 9.99 µM | DENV2-infected cells, cytopathic effect rescue, plate reader; in the data active means CPE inhibition above about 20%, passing the limit was not always enough; inconclusive means no clear call, values can overlap the other calls; tested in BHK-21 cells;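 further: 0% = median of neutral control wells and 100% = median of positive control wells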
RAD52 anneal inh: blocks human RAD52 DNA annealing. 0.46% of 360,000 active. inhibition, % at 18.7 µM. P43351. recombinant RAD52 DNA annealing, FRET fluorescence;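 active means every replicate showing at least 50% inhibition; inconclusive means mean inhibition at least 50% but not in every replicate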
AF4-AF9 inh: inhibitors of human MLL-AF4/AF9 interaction; 0.47% of 350,000 active; P42568; AlphaScreen, biotin-AF4 peptide binding to FLAG-AF9; AID 651704; inhibition, % at 10 µM;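 active means every replicate reaching a set inhibition limit, whatever the replicate mean, cut at about 25% in these data; inconclusive means mean inhibition reaches that limit but some replicates miss it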;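 further: 0% = plate neutral control median and 100% = total signal loss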
Target sequence (P42568 whole entry, looked up): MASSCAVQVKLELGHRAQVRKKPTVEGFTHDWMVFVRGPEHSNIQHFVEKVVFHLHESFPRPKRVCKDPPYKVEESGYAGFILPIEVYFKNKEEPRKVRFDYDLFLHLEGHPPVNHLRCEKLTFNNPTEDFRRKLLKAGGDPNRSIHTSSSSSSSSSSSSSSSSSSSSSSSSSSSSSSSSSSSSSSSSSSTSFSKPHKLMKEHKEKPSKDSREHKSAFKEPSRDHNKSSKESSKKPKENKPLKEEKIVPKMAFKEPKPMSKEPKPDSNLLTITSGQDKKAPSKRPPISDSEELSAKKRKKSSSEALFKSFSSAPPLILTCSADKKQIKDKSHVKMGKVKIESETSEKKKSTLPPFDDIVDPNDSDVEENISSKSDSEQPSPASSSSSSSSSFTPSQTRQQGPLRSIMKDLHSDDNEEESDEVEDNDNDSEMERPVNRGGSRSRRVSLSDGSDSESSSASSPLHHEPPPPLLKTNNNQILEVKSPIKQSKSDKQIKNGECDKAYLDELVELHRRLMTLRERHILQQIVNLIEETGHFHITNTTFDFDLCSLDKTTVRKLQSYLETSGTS
ERAP1 inh: blocks human ERAP1 aminopeptidase activity | Q9NZ08 | AID 652197 | inhibition, % at 10.7 µM | 0.15% of 340,000 active | recombinant ERAP1, Leu-AMC fluorescence, 60 min;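 active means mean replicate inhibition of at least 30%, or all replicates individually reaching that 30% level; inactive means mean below 30% and not every replicate reaching it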;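 further: 0% = neutral control wells and 100% = L-leucinethiol positive control wells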
FGF22 binding: FGF22 (human) thermal shift binding; Q9HCT0; recombinant FGF22 thermal shift, SYPRO orange fluorescence; percent of sucrose octasulfate shift, DMSO zero; activity (Tm shift, normalised), % at 9.99 µM; 1.5% of 340,000 active; AID 651658;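 active means mean Tm shift, scaled 0 neutral to 100 positive control, at about 1.3% or above, every replicate too, limit read from the data; inconclusive means no clear call, values can overlap the other calls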
Numbers without * were called inactive; ? = inconclusive; / = no result given; ! = repeats disagree. Only some compounds are listed: those with a hit (about 4% of all), similar ones and a draw of the others.

SMILES	DENV2 CPE	RAD52 anneal inh	AF4-AF9 inh	ERAP1 inh	FGF22 binding
C[C@@H]1CCCCO[C@@H](CN(C)Cc2ccncc2)[C@@H](C)CN([C@@H](C)CO)C(=O)c2cc(NC(=O)c3ccncc3)ccc2O1	/	3	-6	-1	0
CCOC(=O)[C@H]1[C@H]2COc3ccccc3[C@@H]2N2C(=O)c3cc(C)ccc3NC(=O)[C@@]12C	5	-14	11	/	0
CCOC(=O)C1=C(C)NC(C)=C(C(=O)OCC)C1C(=O)OCC(=O)N1CCC(C)CC1	-1	-13	-5	-1	43*
CCOC(=O)CSc1[nH]c2cc(OC)ccc2c1[N+](=O)[O-]	24*	-1	-1	1	0
O=C(O)CCN(Cc1ccccc1)S(=O)(=O)c1ccc(Cl)cc1F	3	-7	-9	-1	44*
CO[C@H]1CN(C)C(=O)c2ccc(NC(=O)NC(C)C)cc2OC[C@@H](C)N(S(C)(=O)=O)C[C@@H]1C	43*	1	-2	/	0
Cc1ccc(S(=O)(=O)Oc2cccc([N+](=O)[O-])c2)cc1	-10	2	2	1	44*
C[C@@H]1CN([C@@H](C)CO)C(=O)CCCn2cc(nn2)CO[C@H]1CN(C)C(=O)Nc1ccc(N2CCN(C)CC2)cc1	-12	68*!	11	3	0
C[C@@H]1CN([C@H](C)CO)C(=O)c2cccc(NC(=O)CCCCCC(=O)Nc3ccccc3N)c2O[C@@H]1CN(C)Cc1ccc(Cl)c(Cl)c1	11	4	1	0	0
Cc1cccc(-c2ccc([C@H]3[C@H]4CN(C(=O)c5cccnc5)CC(=O)N4[C@H]3CO)cc2)c1	-1	-9	36*	0	/
CN(C)C(=O)c1ccc(-c2cccc(-c3nc(C(=O)N(C)C)cc4c3[C@H](CCO)N([S@@](=O)C(C)(C)C)C4)c2)cc1	6	-32	-1	-1	0
CO[C@H]1CN(C)C(=O)c2cc(NC(=O)C3CC3)ccc2OC[C@H](C)N(C(=O)NC(C)C)C[C@@H]1C	-5	-1	-2	0	0
CC1CCCC(NC(=O)COC(=O)c2ccccc2[N+](=O)[O-])C1C (stereo not given)	13	0	3	9	44*
C[C@@H]1CN([C@H](C)CO)S(=O)(=O)c2ccc(C#Cc3ccncc3)cc2O[C@@H]1CN(C)C(=O)C1CCOCC1	13	-5	-2	3	0
CCCc1cc(CNC(=O)C2CCC(=O)N(CCc3cccc(F)c3)C2)on1 (stereo not given)	55*	-1	1	1	0
CCCC(=O)Nc1ccc2c(c1)OC[C@H](C)N(C(=O)CC)C[C@@H](C)[C@H](OC)CN(C)C2=O	14	6	-2	-2	0
C[C@@H]1CN([C@@H](C)CO)C(=O)Cc2cc(N(C)C)ccc2O[C@H]1CN(C)Cc1ccc(-c2ccccc2)cc1	-1	7	74*	0	0
Oc1ccc(/C=N/NC(=S)Nc2cccnc2)cc1	3	-13	?	/	1.5*
C[C@@H]1CCCCO[C@H](CN(C)C(=O)Nc2cccc3ccccc23)[C@@H](C)CN([C@H](C)CO)C(=O)c2cc(NC(=O)Nc3cccc4ccccc34)ccc2O1	5	-9	-2	-2	1.6*
O=C(CS(=O)(=O)c1ccc(Cl)cc1)N1CCN(c2ccccc2)CC1	7	16	-1	-3	0
CC(=O)NC[C@@H]1[C@@H](c2ccccc2)[C@H](CO)N1C(=O)Cc1cccnc1	0	-7	0	1	0
C[C@@H]1CN([C@@H](C)CO)C(=O)Cc2cc(NS(=O)(=O)c3ccc(F)cc3)ccc2O[C@@H]1CN(C)C(=O)Nc1ccccc1	-1	-15	-1	1	0
C[C@H]1CN([C@@H](C)CO)C(=O)Cc2cc(NC(=O)Nc3ccc(F)cc3)ccc2O[C@H]1CN(C)Cc1ccc(-c2ccccc2)cc1	50*	5	-7	0	1
C[C@H](CO)N1C[C@H](C)[C@H](CN(C)Cc2cccc(C(F)(F)F)c2)Oc2ncc(C#Cc3ccccc3)cc2C1=O	3	16	2	-2	-1
C[C@@H]1CCCCO[C@@H](CN(C)C(=O)Nc2ccc3c(c2)OCO3)[C@H](C)CN([C@H](C)CO)C(=O)c2cc(NC(=O)Nc3cccc4ccccc34)ccc2O1	-9	-13	1	0	0
SMILES	DENV2 CPE	RAD52 anneal inh	AF4-AF9 inh	ERAP1 inh	FGF22 binding
COCCCN(Cc1ccco1)C(=O)Cn1ncc2c([nH]c3ccccc32)c1=O	25*	-37	3	2	0
O=C(NCCC1=CCCCC1)C(=O)NCC1OCCCN1S(=O)(=O)c1ccc(F)cc1 (stereo not given)	-5	1	-1	-7	44*
CCc1ccc(C2c3[nH]c4ccccc4c3CCN2C(=O)CN2CCN(CC)CC2)cc1 (stereo not given)	-2	37	31*	-1	0
O=C1ON=C(c2cccc([N+](=O)[O-])c2)/C1=C/c1ccc(O)cc1	-1	-31	0	0	/
CCc1cccc(C)c1NC(=O)CC(C)(C)CC(=O)O	5	7	-2	-2	0
C[C@H]1CN([C@@H](C)CO)C(=O)Cc2cc(NC(=O)Nc3ccccc3)ccc2O[C@@H]1CN(C)C(=O)Nc1ccc(F)cc1	-5	10	-1	3	-1
C[C@@H]1CCCCO[C@H](CN(C)Cc2ccccc2)[C@@H](C)CN([C@@H](C)CO)C(=O)c2cc(NC(=O)c3ccccc3)ccc2O1	54*	/	/	/	0
CCc1nnc(NC(=O)c2ccc(F)c(S(=O)(=O)N3CCCCC3)c2)s1	69*	-6	-3	2	0
COCCNC(=O)[C@H]1[C@H](CO)[C@H]2Cn3c(ccc(C4=CCCCC4)c3=O)[C@@H]1N2C(=O)C1CCCC1	-2	-2	-8	-7	/
CCOC(=O)C1(Cc2cccc(OC)c2)CCN(Cc2cccc(OC)c2O)CC1	-4	-10	12	-7	-1
COc1cccc(-c2ccc([C@@H]3[C@@H](CO)N(C(C)=O)C34CN(C(C)=O)C4)cc2)c1	-9	-16	0	-1	0
CN(C)CC(=O)N1[C@H](CO)[C@@H](c2ccccc2)C12CN(CC1CCOCC1)C2	20*	-6	-1	-2	0
COc1ccc2c3c([nH]c2c1)[C@H](CO)N(C(=O)Nc1ccccc1F)CC31CN(C(C)=O)C1	-8	17	2	3	0
COc1ccc2c3c([nH]c2c1)[C@H](CO)N(Cc1ccccc1)CC31CCN(CC2CC2)CC1	13	33	26*	2	0
